Screening results deposited in PubChem BioAssay by The Scripps Research Institute Molecular Screening Center.
NOTCH ag = activates NOTCH signaling in reporter cells; 15,000 tested, 0.4% active; AID 434982; activation, % at 2.5 µM; NOTCH signaling luciferase reporter cells, luminescence; in the data active = activation above about 2.2%
luminol inh ctr = quenches luminol chemiluminescence in Nox1 counter-screen. HRP/luminol/H2O2 chemiluminescence counterscreen. inhibition, % at 6.7 µM. 16,000 tested, 0.4% active. AID 1823; note: reference of the scale not given here
PME-1 Maybr inh = PME-1 (human) inhibition, Maybridge primary screen. recombinant PME-1, FP-Rh probe fluorescence polarization. inhibition, % at 9 µM. AID 2291. 16,000 tested, 0.5% active. Q9Y570; in the data active = inhibition above about 30%
Target sequence (Q9Y570 whole entry, looked up): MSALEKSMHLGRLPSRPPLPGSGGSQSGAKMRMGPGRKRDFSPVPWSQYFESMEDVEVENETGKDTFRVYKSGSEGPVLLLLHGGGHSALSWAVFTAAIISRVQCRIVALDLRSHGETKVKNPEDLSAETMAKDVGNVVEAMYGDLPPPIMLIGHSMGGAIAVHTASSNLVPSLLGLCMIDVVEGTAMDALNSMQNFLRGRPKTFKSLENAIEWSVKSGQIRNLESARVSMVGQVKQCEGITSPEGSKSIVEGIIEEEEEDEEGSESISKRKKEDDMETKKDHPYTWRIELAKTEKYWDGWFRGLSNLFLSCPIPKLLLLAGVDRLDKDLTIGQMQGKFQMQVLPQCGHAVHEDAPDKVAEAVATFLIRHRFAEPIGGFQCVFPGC
Nox1 inh = inhibitors of human NADPH oxidase 1 (Nox1); Q9Y5S8; HT29 cells, luminol chemiluminescence ROS; inhibition, % at 6.7 µM; 16,000 tested, 0.81% active; AID 1792
The depositor's hits bear a star; · = not tested or not shown. This is a sample that favours compounds with a hit; in the whole collection about 2.2% have one here. Cut-off read from the data, not from the text of the source, unless noted: active = inhibition above about 75%; inactive = the rest.

SMILES	NOTCH ag	luminol inh ctr	PME-1 Maybr inh	Nox1 inh
COC(=O)C1=C(Nc2ccccc2NS(=O)(=O)c2ccc(OC)cc2)CSC1	0	29	9	49
O=C(Oc1cccc2[nH]ccc12)c1ccc(C(F)(F)F)cc1	-1	0	3	80*
O=[N+]([O-])c1ccc(-c2ccc(/C=N/NC(=S)Nc3cccc(F)c3)o2)cc1	0	9	-7	45
COc1ccc(Br)c(C(=O)/C(C#N)=C/c2ccc(N(C)C)cc2)c1	0	24	8	-3
CN(C)c1ccc(/C=N/Nc2c(Cl)cncc2Cl)cc1	1	3	2	102*
S=c1[nH]nc(CSc2nc(-c3ccccc3)cn2-c2ccccc2)n1-c1ccccc1	0	2	3	-12
CC(=O)OC1C[C@H](n2cc(C)c(=O)[nH]c2=O)O[C@@H]1COS(=O)(=O)c1ccc(C)cc1 (stereo partly specified)	3.0*	2	0	-58
CSc1nnc(SCC(=O)N2CCC(C(F)(F)F)CC2)s1	2.7*	3	-4	-36
CC(=O)Oc1cccc(OC(C)=O)c1[N+](=O)[O-]	0	2	-3	-45
O=[N+]([O-])c1cccc(-c2c[nH]c(=S)[nH]2)c1	0	10	2	24
CCOC(=O)COc1cccc([N+](=O)[O-])c1	3.0*	-6	5	-5
Cc1c(/C=N/NC(=O)NCc2ccccc2)sc2ccccc12	-1	2	-1	-13
COc1ccc(N=C(N)N=C(N)N)cc1	0	0	-2	-77
COC(=O)c1sccc1-c1ccc(CN2CCCc3cc(OC)ccc32)o1	0	-30	10	94*
CCOC(=O)C(C#N)C(=O)c1c(-c2c(Cl)cccc2Cl)noc1C (stereo unspecified)	·	-7	7	-8
CSc1cccc(NC(=S)Nc2cccc(SC)c2)c1	2.5*	-10	6	-26
COc1ccc(/C(C)=N/NC2=NCCCN2)cc1	-1	1	5	-49
N#Cc1ccc(N2CCN(S(=O)(=O)c3ccccc3)CC2)nc1	3.4*	-1	6	-7
Nc1nc(NCc2ccccc2OC(F)(F)F)n[nH]1	0	1	-2	88*
FC(F)(F)c1cccc(Nc2nnc(-c3cccnc3)s2)c1	0	0	1	-38
CCOC(=O)c1c(O)c2scc(C)c2[nH]c1=O	-1	5	-3	-49
N#CCC(=O)NNC(=S)Nc1ccccc1	0	18	2	90*
CCOC(=O)CCc1ccc2c(c1)NC(c1ccc([N+](=O)[O-])s1)O2 (stereo unspecified)	0	15	1	82*
COc1cc([N+](=O)[O-])c(OC)cc1SCC(=O)NNC(=S)Nc1ccc(F)cc1	0	83*	9	21
Cc1ccc(S(=O)(=O)NC(=O)NCC2CCN(S(=O)(=O)c3ccccc3)CC2)cc1	0	-1	3	-57
SMILES	NOTCH ag	luminol inh ctr	PME-1 Maybr inh	Nox1 inh
O=[N+]([O-])c1cc(C(F)(F)F)ccc1Oc1ccc(-c2nnco2)cc1	-1	-1	17	77*
CC1(C)N=c2ccc([N+](=O)[O-])cc2=N1	0	6	38*	-7
CC(CC(=O)Nc1ccc(Cl)cc1)C(Cl)(Cl)Cl (stereo unspecified)	-1	1	-4	-10
O=[N+]([O-])c1cccc(Cl)c1Oc1ccc(S(=O)(=O)N2CCOCC2)cc1	-1	-2	33*	0
O=C(CN1C(=O)c2ccccc2C1=O)NCc1ccc(N2CCOCC2)cc1	0	2	4	-17
Cc1ccc(C(=O)NNc2ncnc3cc(C(C)(C)C)sc23)cc1	0	-2	4	73
Cc1noc(C)c1-c1nc(-c2ccc(C(F)(F)F)cn2)no1	0	0	5	-95
CC(=O)Oc1ccc(OC(C)=O)c2c1[C@@H]1C=C[C@H]2CC1	-1	-1	2	81*
N#CC(C#N)=C1c2cc(S(N)(=O)=O)cc([N+](=O)[O-])c2-c2c1cc(S(N)(=O)=O)cc2[N+](=O)[O-]	0	8	73*	34
N/C(=N\OC(=O)Nc1cccc(C(F)(F)F)c1)C1CSCCS1 (stereo unspecified)	-1	-5	1	-11
CCOC(=O)Cc1c(C)[nH]c(C(=O)OCC)c1CC(=O)OCC	0	0	-1	-68
COc1ccc2c(c1)CCCN2Cc1c[nH]c2ccccc12	0	-12	17	101*
Oc1ccccc1N=CC=Nc1ccccc1O	0	17	8	96*
O=C(Nc1ccc(Cl)cc1Cl)c1cc([N+](=O)[O-])cc2c1-c1ccc([N+](=O)[O-])cc1C2=O	0	-2	1	101*
O=C1CS/C(=C\C(=O)N2CCOCC2)N1	·	78*	3	-6
O=c1oc2ccc([N+](=O)[O-])cc2cc1-n1cccc1	-1	2	-2	-48
O=C(NCc1c(Cl)cccc1Oc1ccccc1)Nc1ccc(F)cc1	-1	-7	7	34
Cc1ccnc(-n2c(=S)[nH]c3sc(C)c(C)c3c2=O)c1	-1	100*	5	46
O=C(O)CCCNC(=S)Nc1ccc(F)c(Cl)c1	1	0	4	-22
O=C(NNC(=S)Nc1cccc(Cl)c1)c1ccncc1	1	14	2	30
C/C(=N\N=C(/C)c1cccc([N+](=O)[O-])c1)c1cccc([N+](=O)[O-])c1	-1	3	-5	-45
C=CCn1c(C(C)Oc2ccc(Cl)cc2)n[nH]c1=S (stereo unspecified)	1	94*	0	10
O=[N+]([O-])c1cc(C(F)(F)F)ccc1Oc1ccc2nonc2c1	0	0	1	29
O=C(NNc1ccc(-c2csnn2)cc1)c1ccc(Cl)cc1	0	75*	6	56
FC(F)(F)c1ccc2c(c1)Nc1ccccc1S2	·	10	4	102*
SMILES	NOTCH ag	luminol inh ctr	PME-1 Maybr inh	Nox1 inh
Cn1c(-c2cc(C(C)(C)C)nn2Cc2ccc(F)cc2)n[nH]c1=S	1	99*	7	5
COc1cc(CCC(=O)NNC(=S)Nc2ccc(F)cc2)cc(OC)c1OC	0	92*	1	13
CC1(C)c2cc(O)ccc2OC1N1CCOCC1 (stereo unspecified)	0	96*	5	85*
CC1C(c2ccccc2)OCCN1C(=O)CCN1C(=O)c2ccccc2C1=O (stereo unspecified)	0	-1	2	-87
CN(C)c1ccc(/C=N/NC2=NCCN2)cc1	0	-23	1	-3
N#CCC(=O)NNC(=O)c1ccccc1Cl	0	0	2	-50
Cc1nn(-c2ccccc2)nc1CNC(=O)C1=Cc2ccccc2OC1	2.3*	-2	-6	-4
COc1nc(NNC(=O)NS(=O)(=O)c2ccccc2Cl)nc(OC)n1	0	18	2	78*
COC(=O)c1cnc(NNC(=O)C(Cl)Cl)nc1C(F)(F)F	1	43	7	39
Cc1c(Cc2c(Cl)cccc2Cl)c(=O)oc2cc(O)ccc12	0	-36	33*	-102
COc1ccccc1NS(=O)(=O)c1ccccc1[N+](=O)[O-]	0	1	1	-39
